ChEMBL document CHEMBL3988442, “University of Dundee, Small-Polar-MMV Screening Library” (2021)
For some assays here: Measured potencies and affinities stand elsewhere.

What was measured:
Parameters in all cases: scale not given: direction of the effect not stated beside the values
[1] = biological target: Protein translocase subunit SecA (Escherichia coli (strain K12)) (UniProt P10408); assay: Assay to Identify E. coli SecA ATPase Inhibitors; type: functional; settings: 30 µM
[2] = biological target: T1, Ubiquitin-activating enzyme e1, putative (Leishmania donovani (strain BPK282A1)) (UniProt E9BSI1); assay: Leishmania donovani Ubiquitin Activating Enzyme (LdE1); type: functional; settings: 30 µM
T1 sequence (whole entry): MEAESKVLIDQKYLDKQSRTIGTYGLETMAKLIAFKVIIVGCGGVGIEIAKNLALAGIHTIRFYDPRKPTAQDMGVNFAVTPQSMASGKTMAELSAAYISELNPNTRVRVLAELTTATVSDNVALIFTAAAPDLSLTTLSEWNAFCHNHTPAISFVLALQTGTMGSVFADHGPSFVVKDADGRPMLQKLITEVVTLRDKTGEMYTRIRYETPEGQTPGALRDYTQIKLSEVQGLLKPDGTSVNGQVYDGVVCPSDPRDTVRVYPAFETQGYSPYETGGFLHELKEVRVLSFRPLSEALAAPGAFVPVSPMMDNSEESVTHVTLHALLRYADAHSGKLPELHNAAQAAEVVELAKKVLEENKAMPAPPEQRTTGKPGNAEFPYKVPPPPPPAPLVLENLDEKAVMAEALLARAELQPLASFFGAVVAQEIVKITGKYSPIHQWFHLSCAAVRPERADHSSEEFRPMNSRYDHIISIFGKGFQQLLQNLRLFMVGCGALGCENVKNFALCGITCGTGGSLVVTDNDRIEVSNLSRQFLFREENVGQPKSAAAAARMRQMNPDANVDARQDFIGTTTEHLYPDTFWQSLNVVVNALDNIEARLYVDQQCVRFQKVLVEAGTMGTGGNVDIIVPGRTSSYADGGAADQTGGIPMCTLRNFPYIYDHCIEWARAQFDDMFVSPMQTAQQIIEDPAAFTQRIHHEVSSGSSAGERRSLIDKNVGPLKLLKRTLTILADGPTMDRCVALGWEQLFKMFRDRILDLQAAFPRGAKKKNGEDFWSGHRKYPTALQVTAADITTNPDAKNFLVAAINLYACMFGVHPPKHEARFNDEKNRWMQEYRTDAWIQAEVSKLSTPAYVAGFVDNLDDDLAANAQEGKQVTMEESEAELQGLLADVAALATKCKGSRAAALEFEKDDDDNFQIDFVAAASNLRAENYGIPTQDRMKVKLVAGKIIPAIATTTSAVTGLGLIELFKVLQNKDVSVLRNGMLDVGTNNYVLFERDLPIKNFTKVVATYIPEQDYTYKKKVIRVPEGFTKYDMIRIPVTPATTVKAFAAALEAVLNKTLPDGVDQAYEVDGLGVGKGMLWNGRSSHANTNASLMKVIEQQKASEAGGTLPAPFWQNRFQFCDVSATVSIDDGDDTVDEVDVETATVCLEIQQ

[3] = biological target: AMP-activated protein kinase, AMPK (Homo sapiens) (UniProt P54646+O43741+P54619+Q9UGJ0+Q9Y478+Q13131+Q9UGI9); assay: AMP-dependent Kinase enzyme assay. An in vitro enzyme assay that detects ADP turnover that is directly proportional to AMPK activity. This uses naive AMPK that is activated during the assay with MK-8722; type: functional; settings: 30 µM
[4] = biological target: Sialic acid-binding Ig-like lectin 9 (Homo sapiens) (UniProt Q9Y336); assay: Hs-Siglec9 ALPHAscreen SOP 20170721; settings: 10 µM
Sialic acid-binding Ig-like lectin 9 (Homo sapiens), sequence (Q9Y336 whole entry): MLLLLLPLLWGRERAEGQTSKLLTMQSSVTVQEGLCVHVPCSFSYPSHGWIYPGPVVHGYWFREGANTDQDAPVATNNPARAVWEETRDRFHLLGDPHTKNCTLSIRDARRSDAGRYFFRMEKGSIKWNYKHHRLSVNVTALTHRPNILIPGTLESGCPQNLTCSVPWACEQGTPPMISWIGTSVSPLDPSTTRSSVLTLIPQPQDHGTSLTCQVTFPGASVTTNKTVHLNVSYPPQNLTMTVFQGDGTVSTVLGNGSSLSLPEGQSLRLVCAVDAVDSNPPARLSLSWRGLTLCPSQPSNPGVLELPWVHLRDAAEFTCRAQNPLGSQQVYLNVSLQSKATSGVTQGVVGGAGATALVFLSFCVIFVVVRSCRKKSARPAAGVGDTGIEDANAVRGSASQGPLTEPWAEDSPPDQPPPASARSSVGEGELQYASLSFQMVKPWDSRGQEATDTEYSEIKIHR

Trypanosoma cruzi = assay: Trypanosoma cruzi phosphomannomutase and mannose-1-phosphate guanylyltransferase assay; type: functional; settings: 10 µM
[5] = biological target: T2, Arginase-2, mitochondrial (Homo sapiens) (UniProt P78540); assay: in vitro enzyme assay to detect the production of urea directly proportional to the activity of Arginase II; type: functional; settings: 33.3 µM; also: in the data most compounds retested in dose-response had high values
T2 sequence (whole entry): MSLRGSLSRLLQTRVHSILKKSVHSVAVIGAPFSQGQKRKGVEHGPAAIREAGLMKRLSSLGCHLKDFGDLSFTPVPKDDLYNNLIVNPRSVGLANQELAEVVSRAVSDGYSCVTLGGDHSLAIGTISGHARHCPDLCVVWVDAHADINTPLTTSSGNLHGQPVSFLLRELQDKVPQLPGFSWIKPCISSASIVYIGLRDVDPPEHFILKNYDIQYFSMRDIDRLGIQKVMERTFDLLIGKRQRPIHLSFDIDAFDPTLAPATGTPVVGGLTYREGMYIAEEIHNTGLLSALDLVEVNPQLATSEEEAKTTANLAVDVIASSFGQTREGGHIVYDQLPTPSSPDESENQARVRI

[6] = biological target: T3, Proteasome subunit beta (Trypanosoma cruzi) (UniProt O96673); assay: Trypanosoma cruzi proteasome chymotrypsin-like activity (TcProtChymo) assay.; also: in the data most compounds retested in dose-response had high values; type: functional; settings: 9.37 µM
T3 sequence (whole entry): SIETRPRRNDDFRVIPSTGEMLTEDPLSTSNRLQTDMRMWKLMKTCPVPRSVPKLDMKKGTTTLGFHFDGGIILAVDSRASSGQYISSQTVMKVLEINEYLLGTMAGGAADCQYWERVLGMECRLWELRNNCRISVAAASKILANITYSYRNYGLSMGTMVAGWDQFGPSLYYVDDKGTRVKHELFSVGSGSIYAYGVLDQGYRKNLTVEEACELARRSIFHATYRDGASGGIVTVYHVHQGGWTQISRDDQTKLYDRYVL

Homo sapiens = species: Homo sapiens; assay: To identify inhibition of the IFN signalling (Jak-Stat) pathway via expression of an eGFP reporter gene under the control of an IFN-stimulated response element (ISRE) containing MxA promoter.; type: functional; settings: 30 µM
[7] = biological target: T4, Tyrosyl-tRNA synthetase, putative (Trypanosoma cruzi (strain CL Brener)) (UniProt Q4DSP6); assay: Trypanosoma cruzi tyrosyl tRNA synthetase (TcYRS) _High Tyrosine SOP; type: functional; settings: 30 µM; also: in the data most compounds retested in dose-response had high values
T4 sequence (whole entry): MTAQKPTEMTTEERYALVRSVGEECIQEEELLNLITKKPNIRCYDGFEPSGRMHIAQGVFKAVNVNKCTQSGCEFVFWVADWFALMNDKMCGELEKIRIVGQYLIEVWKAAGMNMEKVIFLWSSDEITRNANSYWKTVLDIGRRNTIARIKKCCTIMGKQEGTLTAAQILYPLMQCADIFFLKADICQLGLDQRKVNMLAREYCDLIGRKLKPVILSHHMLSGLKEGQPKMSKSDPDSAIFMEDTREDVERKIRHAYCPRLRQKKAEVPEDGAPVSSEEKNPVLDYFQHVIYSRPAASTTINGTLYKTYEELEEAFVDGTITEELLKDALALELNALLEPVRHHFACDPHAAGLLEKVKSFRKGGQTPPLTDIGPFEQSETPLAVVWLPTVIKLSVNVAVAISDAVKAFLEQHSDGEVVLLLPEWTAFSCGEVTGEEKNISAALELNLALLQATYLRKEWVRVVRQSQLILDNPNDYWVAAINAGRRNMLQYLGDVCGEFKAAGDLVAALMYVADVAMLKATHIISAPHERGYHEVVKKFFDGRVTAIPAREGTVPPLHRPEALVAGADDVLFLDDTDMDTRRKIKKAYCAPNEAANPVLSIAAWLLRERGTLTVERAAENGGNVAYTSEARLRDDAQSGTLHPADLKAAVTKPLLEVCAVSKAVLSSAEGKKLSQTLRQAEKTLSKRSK

[8] = biological target: T4, Tyrosyl-tRNA synthetase, putative (Trypanosoma cruzi (strain CL Brener)); assay: Trypanosoma cruzi tyrosyl tRNA synthetase (TcYRS) SOP; type: functional; settings: 30 µM
[9] = biological target: Chromo domain-containing protein 1 (Saccharomyces cerevisiae (strain ATCC 204508 / S288c) (Baker's yeast)) (UniProt P32657); assay: ScCHD-1 Enzyme Inhibition Assay; type: functional; settings: 30 µM; also: in the data most compounds retested in dose-response had high values
Chromo domain-containing protein 1 (Saccharomyces cerevisiae (strain ATCC 204508 / S288c) (Baker's yeast)), sequence (P32657 whole entry, the tested form may be a part): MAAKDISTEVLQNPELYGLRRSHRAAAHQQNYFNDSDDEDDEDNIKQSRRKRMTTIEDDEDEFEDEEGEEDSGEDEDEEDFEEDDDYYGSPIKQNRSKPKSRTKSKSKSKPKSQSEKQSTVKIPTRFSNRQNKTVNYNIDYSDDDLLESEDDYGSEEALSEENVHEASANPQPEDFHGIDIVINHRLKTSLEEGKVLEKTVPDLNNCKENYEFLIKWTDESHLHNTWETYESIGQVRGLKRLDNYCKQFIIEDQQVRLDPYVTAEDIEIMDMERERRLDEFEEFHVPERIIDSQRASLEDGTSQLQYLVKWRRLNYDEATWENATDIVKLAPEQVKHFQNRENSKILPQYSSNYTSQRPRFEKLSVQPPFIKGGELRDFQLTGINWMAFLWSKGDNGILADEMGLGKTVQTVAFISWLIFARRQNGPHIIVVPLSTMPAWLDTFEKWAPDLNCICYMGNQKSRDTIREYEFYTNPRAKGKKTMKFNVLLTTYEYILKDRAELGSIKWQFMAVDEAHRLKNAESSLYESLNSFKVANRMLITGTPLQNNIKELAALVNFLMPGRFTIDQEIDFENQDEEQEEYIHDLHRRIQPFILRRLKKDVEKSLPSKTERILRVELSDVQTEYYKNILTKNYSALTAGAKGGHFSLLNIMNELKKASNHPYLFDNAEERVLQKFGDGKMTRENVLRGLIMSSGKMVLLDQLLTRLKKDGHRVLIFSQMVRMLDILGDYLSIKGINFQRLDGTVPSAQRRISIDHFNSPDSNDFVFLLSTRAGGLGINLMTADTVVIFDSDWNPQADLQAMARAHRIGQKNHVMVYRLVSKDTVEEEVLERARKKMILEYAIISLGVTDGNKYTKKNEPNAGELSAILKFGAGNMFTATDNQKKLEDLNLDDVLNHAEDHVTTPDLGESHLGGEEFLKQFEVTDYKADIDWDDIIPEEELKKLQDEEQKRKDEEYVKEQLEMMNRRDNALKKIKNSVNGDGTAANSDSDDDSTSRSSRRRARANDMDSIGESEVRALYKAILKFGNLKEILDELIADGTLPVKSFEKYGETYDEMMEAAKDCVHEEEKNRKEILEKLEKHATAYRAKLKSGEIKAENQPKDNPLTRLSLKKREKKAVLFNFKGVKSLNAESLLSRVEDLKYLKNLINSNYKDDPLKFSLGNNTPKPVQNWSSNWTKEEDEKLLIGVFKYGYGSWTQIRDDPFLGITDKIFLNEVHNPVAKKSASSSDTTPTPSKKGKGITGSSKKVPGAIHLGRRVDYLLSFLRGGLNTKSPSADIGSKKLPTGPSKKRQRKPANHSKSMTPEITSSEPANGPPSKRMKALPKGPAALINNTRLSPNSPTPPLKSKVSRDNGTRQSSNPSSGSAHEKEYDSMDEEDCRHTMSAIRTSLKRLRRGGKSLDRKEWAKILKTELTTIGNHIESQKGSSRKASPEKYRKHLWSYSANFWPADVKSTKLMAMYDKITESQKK

Protein translocase subunit SecA (Escherichia coli (strain K12)), sequence (P10408 whole entry): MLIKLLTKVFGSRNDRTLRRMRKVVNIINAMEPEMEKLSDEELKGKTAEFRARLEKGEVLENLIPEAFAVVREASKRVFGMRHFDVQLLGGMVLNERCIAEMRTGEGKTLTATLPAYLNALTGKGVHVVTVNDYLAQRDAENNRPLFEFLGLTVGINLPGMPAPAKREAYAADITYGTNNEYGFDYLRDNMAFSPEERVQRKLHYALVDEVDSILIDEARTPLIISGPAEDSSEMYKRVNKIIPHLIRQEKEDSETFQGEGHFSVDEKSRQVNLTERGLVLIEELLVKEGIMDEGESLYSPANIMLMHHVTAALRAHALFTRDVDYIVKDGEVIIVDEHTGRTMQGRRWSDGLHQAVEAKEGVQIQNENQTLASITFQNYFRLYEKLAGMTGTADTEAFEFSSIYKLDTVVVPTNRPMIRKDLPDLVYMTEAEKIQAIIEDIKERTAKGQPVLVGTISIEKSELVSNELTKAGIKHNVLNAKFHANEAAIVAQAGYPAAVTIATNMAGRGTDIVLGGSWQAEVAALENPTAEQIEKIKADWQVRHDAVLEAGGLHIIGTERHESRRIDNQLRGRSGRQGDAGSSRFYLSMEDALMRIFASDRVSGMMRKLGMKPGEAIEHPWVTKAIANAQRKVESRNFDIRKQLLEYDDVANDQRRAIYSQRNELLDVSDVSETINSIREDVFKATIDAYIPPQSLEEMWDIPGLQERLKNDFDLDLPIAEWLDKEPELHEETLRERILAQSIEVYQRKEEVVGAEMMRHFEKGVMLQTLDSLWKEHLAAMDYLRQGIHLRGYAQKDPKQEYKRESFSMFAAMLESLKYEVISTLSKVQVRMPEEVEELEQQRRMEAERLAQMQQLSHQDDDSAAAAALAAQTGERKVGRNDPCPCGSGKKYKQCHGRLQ

| Structure (SMILES) | Percent Effect [1] [%] | Percent Effect [2] [%] | Percent Effect [3] [%] | Percent Effect [4] [%] | Percent Effect (Trypanosoma cruzi) [%] | Percent Effect [5] [%] | Percent Effect [6] [%] | Percent Effect (Homo sapiens) [%] | Percent Effect [7] [%] | Percent Effect [8] [%] | Percent Effect [9] [%] |
| --- | --- | --- | --- | --- | --- | --- | --- | --- | --- | --- | --- |
| CNc1cc(N2CCCC2CNCc2ccccn2)ncn1 (configuration not stated) | -1.73 | 13.5 | -11.7 | -3.49 | -2.93 | -2.08 | 16 | 24.8 | 11.9 | 11 | 26.6 |
| Cc1nnc(N2CCC(CN(C)C(C)C)CC2)c(C#N)c1C | -4.73 | 2.6 | -19 | -13.1 | 9.89 | -4 | 3.64 | 4.7 | 3.81 | 11.8 | -23.4 |
| Cc1ccc(C(=O)Nc2cc(C(C)C)n[nH]2)cn1 | -6.49 | 5.2 | 97.8 | 4.24 | -5.06 | 3.56 | 10.3 | 75.7 | 3.88 | 9.76 | -5.01 |
| O=C(NCC(Cc1cccc(F)c1)N1CCCC1=O)c1cnccn1 (configuration not stated) | -2.43 | 2.74 | 8.47 | -6.79 | -4.31 | 3.64 | 9.94 | -2.19 | 4.3 | 5 | -2.36 |
| Cc1ccoc1-c1nnc(CNCCn2cccn2)o1 | -0.597 | 22.8 | -3.87 | -12.1 | 3.12 | 1.52 | 7.29 | 23.9 | 7.39 | 24.1 | -15.5 |
| Cn1c(C(F)(F)F)nn(CCNC(=O)c2cnc3ccccc3n2)c1=O | -2.81 | 13.7 | 4.14 | 14.5 | 3.33 | 0.909 | -1.95 | -0.549 | 3.23 | 12.5 | -3.18 |
| O=C(CCc1nccs1)N1CCCC(N2CCNC2=O)C1 (configuration not stated) | -3.25 | 11 | 5.41 | -1.3 | -2.35 | 5 | 8.16 | 4.48 | 4.3 | 10 | -4.2 |
| CCOCC1CN(Cc2ccoc2)Cc2nn(CC3CC3)cc21 (configuration not stated) | -7.41 | -2.7 | 4.81 | -1.13 | -3.52 | 0 | 3.3 | 5.53 | -7.92 | 6.1 | 0.75 |
| N#Cc1ccccc1N1CCCN(C(=O)CCn2cccn2)CC1 | -6.4 | 15.2 | 5.53 | 0.749 | 5.19 | -0.76 | 6.8 | 3.94 | 5.42 | 16.5 | -6.74 |
| CN(C)S(=O)(=O)N1CCC2(COCc3cnc(-c4ccccc4)nc32)C1 (configuration not stated) | -3.52 | 13.3 | 1.46 | -2.12 | 4.44 | -1.25 | 12.3 | 12.3 | -8.33 | 2.5 | -4.77 |
| COc1c(CNCCNC(=O)c2ccc(C)cc2)c(C)nn1C | -5.75 | 13.5 | -5.83 | 19.1 | 6.96 | -2.4 | 5.57 | -9.3 | 7.92 | 28.1 | -7.35 |
| Cc1cnc(N2CCC3(CCCN(c4ccc(C)nn4)C3)C2)nc1 (configuration not stated) | 1.3 | 11 | 1.6 | 7.43 | -6.35 | -21.6 | 13.1 | 33.6 | 6.25 | 13.6 | -5.51 |
| O=C(c1ccccn1)N1C[C@@H]2CC[C@H](C1)N(C(=O)CCc1ccsc1)C2 | -0.66 | 7.79 | 1.47 | 8.15 | -4.82 | -5.52 | 13.3 | 5.27 | 7.53 | 13.6 | -2.49 |
| CCOC(=O)CCC(=O)N1CCC(Oc2ccc(C(F)(F)F)cn2)CC1 | -1.66 | 7.79 | 4.3 | 13.1 | -6.41 | -1.94 | 14.1 | 20.3 | 3.17 | 11.5 | -5.92 |
| CCN(CC)CCNC(=O)c1cnc(C(C)(C)C)s1 | -3.73 | 0 | 2.58 | -11.2 | -3.64 | 2.88 | 8.21 | 0.408 | 0.493 | -6.17 | -0.603 |
| COCCn1ccc2cc(NC(C)=O)ccc21 | -8.18 | 23.7 | -9.22 | 7.23 | 1.46 | -9.47 | 16.4 | -6.07 | 4.25 | 10.4 | -9.21 |
| CCN(CC(=O)NC)S(=O)(=O)N1CCCCCC1 | -5.53 | 10.8 | -3.76 | 4.7 | -0.489 | 3.72 | 6.61 | 8.47 | 4.3 | 13.6 | -2.62 |
| CN(CC(=O)N1CCN(c2ncccn2)CC1)c1ccc(Cl)cn1 | 0.47 | 8.11 | -0.12 | 10.1 | 5.79 | 14.3 | 9.83 | 16.3 | 4.76 | 14.6 | -1.14 |
| CC1CCN(S(=O)(=O)NCC2CCOc3ccccc3C2)CC1 (configuration not stated) | -7.79 | 2.6 | 4.04 | 4.95 | -2.46 | -8.28 | 6.16 | 23.1 | 0 | 3.7 | -0.0656 |
| CCN1CCCC1CN(CCN(C)C)S(=O)(=O)c1cccc(C#N)c1 (configuration not stated) | -5.4 | 13.7 | 3.08 | 5.43 | 6.27 | 4.09 | 8.16 | 0.578 | 4.3 | 10 | -4.67 |
| CCc1noc(C2CCCCN2C(=O)c2nnc3ccccc3n2)n1 (configuration not stated) | -4.1 | 9.33 | -3.18 | -0.0891 | 3.54 | -7.57 | 14.6 | -16.9 | 11.6 | 17.9 | -14.2 |
| OC(COCc1ccccc1Cl)CN1CC(n2cccn2)C1 (configuration not stated) | 1.1 | -15.8 | 3.43 | -0.349 | -1.5 | 6.9 | 14.5 | 9.39 | 4.41 | 0 | -9.18 |
